Measurements: ChEMBL document CHEMBL3988442, “University of Dundee, Small-Polar-MMV Screening Library” (2021)
The whole screen tested about 48,000 compounds, of which about 13,000 (27%) showed an effect of 50% or more. The list shows a part of the results.

Each compound was assayed on Wolbachia pipientis (assay: Anti-Wolbachia Cell-Based Screen). Conditions: 5 µM.
Type: functional
Set-up: scale not given: in the data most compounds retested in dose-response had high values
With `Cc1cc(C)n(CC2CN(Cc3cscn3)CCO2)n1` (stereo unspecified) the “Percent Effect” value was -9.283%.
With `CNC(=O)CN1CCCC(Cc2ccccc2OC)C1` (stereo unspecified) the “Percent Effect” value was 4.844%.
In the case of `O=C(CS(=O)(=O)Cc1nnnn1C1CC1)NCCc1ccccc1`, the “Percent Effect” value is reported as -17.89%.
With `Cc1cc(C)n(CC2CCCCN2CC(=O)N(C)Cc2ccco2)n1` (stereo unspecified) the “Percent Effect” value was -0.03535%.
In the case of `Cc1nc(C(=O)N2CCc3c(nc(-c4ccncc4)[nH]c3=O)C2)cs1`, the “Percent Effect” value is reported as -11.53%.
With `CCN(C)c1ncnc2c1CCN(C(=O)COC)CC2.O=C(O)C(F)(F)F` the “Percent Effect” value was -4.529%.
`CCC(O)CN1CCN(C(=O)c2cc3ccccc3n2CC)CC1` (stereo unspecified) was tested, and the “Percent Effect” value was 81.21%.
`COc1cccc2c1N(Cc1nc3c(cnn3C)c(=O)[nH]1)CCC2` was tested, and the “Percent Effect” value was -0.8657%.
`CC(=O)c1cn(CC(=O)N2CCCC(O)(CO)C2)c2ccccc12` (stereo unspecified) was tested, and the “Percent Effect” value was -9.342%.
With `CO[C@H]1CN(C(=O)c2ccc3c(c2)OCO3)[C@@H]2COC[C@H]12` the “Percent Effect” value was -7.485%.
For `Cc1cc(=O)n(CC(=O)NC2CCCCC2)c2ccccc12`, the “Percent Effect” value was -8.945%.
With `CCN1CCC2(CC1)CC(NC(=O)N(C)C)c1cc(C)ccc12.O=C(O)C(F)(F)F` (stereo unspecified) the “Percent Effect” value was -13.82%.
In the case of `CCS(=O)(=O)N1CCOC(CCCc2ccccc2)C1` (stereo unspecified), the “Percent Effect” value is reported as -15.33%.
In the case of `O=C(Nc1ccc(F)cc1)N(CCC(F)(F)F)C[C@H](O)CO`, the “Percent Effect” value is reported as -0.3648%.
In the case of `O=C(Nc1ccccc1)N1C(CN2CCOCC2)[C@]2(O)CC[C@H]1CC2` (stereo partly specified), the “Percent Effect” value is reported as 91.52%.
With `Cc1ccc(CN2CCCC23Cc2ccccc2CNC3=O)cc1` (stereo unspecified) the “Percent Effect” value was 128.7%.
In the case of `COCC[C@]1(O)CCN(S(=O)(=O)c2ccc(C)cc2OC)C[C@H]1C`, the “Percent Effect” value is reported as -114.9%.
`c1ccc(SCCN2CCN(CCn3cncn3)CC2)cc1` was tested, and the “Percent Effect” value was 8.727%.
For `O=C(c1cnccn1)N1C[C@@H]2OCC(=O)N(CC3CCCCC3)[C@@H]2C1`, the “Percent Effect” value was -4.007%.
In the case of `COc1ccc(NC(=O)c2cccc(CN3CCCC3C)c2)cc1OC` (stereo unspecified), the “Percent Effect” value is reported as 8.38%.
`CN(Cc1ccccc1F)C(=O)c1ccoc1` was tested, and the “Percent Effect” value was 5.435%.
With `CCNC(=O)[C@@H]1CCCN1C(=O)c1cccc(CCC(C)(C)O)c1` the “Percent Effect” value was 104.5%.
With `Cc1noc2ncc(S(=O)(=O)Nc3cc(C(C)(C)C)n[nH]3)cc12` the “Percent Effect” value was -0.8197%.
With `CC(NC(=O)CCn1c(=O)oc2ccccc21)c1ccccn1` (stereo unspecified) the “Percent Effect” value was 132.8%.
In the case of `CN(c1nccc(-c2cnc3sc(Cl)cn3c2=O)n1)C1CCCCC1`, the “Percent Effect” value is reported as 110%.
With `Cc1ccc(CNC(=O)C2CCNC(=O)C2)c(OCCC(C)C)c1` (stereo unspecified) the “Percent Effect” value was 103.9%.
`Cn1cccc1C(=O)N1CCC2(CC1)CN(c1ccccn1)CCO2.O=C(O)C(F)(F)F` was tested, and the “Percent Effect” value was -8.251%.
`COc1cccc(-c2cc(-c3nc(CN4CCN(C)CC4)no3)[nH]n2)c1` was tested, and the “Percent Effect” value was 0.4618%.
For `CSc1cccc(CN2CCC(CCC(=O)Nc3ccccc3)CC2)c1`, the “Percent Effect” value was 5.512%.
`CCc1ccc(CN(CCN(C)C)Cc2ccc(C)s2)nc1` was tested, and the “Percent Effect” value was 19.31%.
In the case of `CSc1nccc(NCC2CNCCOC2)n1` (stereo unspecified), the “Percent Effect” value is reported as 0.1221%.
